The values that follow come from PubChem BioAssay AID2326 (National Center for Advancing Translational Sciences (NCATS), 2010).

SMILES strings stand for the structures. Hit rate of the full screen: of about 270,000 compounds, about 1,100 (0.41%) were called active. About 3% were inconclusive and are not listed. This is one part of a sample in which actives are shown more often than they occur. Values without a mark were called inactive. The call rests on the fitted dose curve.
Potency means the concentration at half of the fitted maximal effect.

This test can be described thus: qHTS Assay for Inhibitors of Influenza NS1 Protein Function. Further: actives are rising curves; nearly all actives have a fitted effect of over 50% in size. The settings on record: series mostly up to 46.1 µM; activity, positive = more growth: at the top concentration. From the text: NIH Chemical Genomics Center [NCGC]
NIH Molecular Libraries Probe Centers Network [MLPCN]
Assay Submitter (PI): Daniel Engel
Influenza is a world-wide public health problem and emerging forms of the virus have the potential to cause a pandemic of equal or greater magnitude to the outbreaks recorded in 1918, 1957 or 1968. Vaccine development is proceeding and there also exist two classes of anti-influenza compounds. However these therapeutic modalities are neither fully effective nor widely enough available to fulfill global needs. In addition their potential usefulness against newly emergent strains is not known. Efforts are needed to develop novel agents against influenza virus, including broad-spectrum agents. Identification of small molecules that inhibit NS1 function either directly or by interfering with specific cellular pathways may be a key to increasing our defense against the virus.
We have miniaturized and optimized a cell based assay in which NS1 from influenza A is expressed in the budding yeast S. cerevisiae. NS1 is a multi-functional protein that counters the host innate immune response and facilitates viral versus cellular gene expression. Expression of NS1 causes a pronounced slow growth phenotype in yeast due to its intrinsic molecular activities. Small molecules that suppress the slow growth phenotype can be identified by a straightforward growth recovery assay using optical density (OD) as the measurement. The same yeast strain not expressing NS1 was used as positive control in the yeast growth recovery assay.
The yeast S. cerevisiae control and NS1 expressing cells were kindly supplied by laboratory of Dr. Daniel Engel, University of Virginia. Yeast starter cultures were stored in single use aliquots at -80C.
1. Yeast culture medium per liter: 1.2 g Yeast Nitrogen Base (w/out amino acids and Ammonium Sulphate), 5.0g Ammonium Sulphate, 0.77g -URA DO (drop-out) Supplement, adjust pH to 6.0. Adjust to 2% glucose prior to inoculating with yeast.
2. Yeast assay medium: 1.2 g Yeast Nitrogen Base (w/out amino acids and Ammonium Sulphate), 5.0g Ammonium Sulphate, 0.77g -URA DO (drop-out) Supplement, adjust pH to 6.0. Adjust to 2% D-galactose prior to inoculating with yeast.
1. Inoculate 100 mls of yeast culture medium with 1 ml of frozen yeast aliquote. Incubate overnight at 30C, 250RPM.
2. Harvest overnight culture at 4000 RPM and wash pellet with 15 mls H2O 3x.
3. Re-suspend washed pellet in 10 mls of yeast assay medium.
4. Prepare a 1:100 dilution of re-suspended culture in yeast assay medium.
5. Dispense 3.5 ul per well of reagents in step 4 in columns 2-48 in a black clear bottom 1536 well plate.
6. Dispense 3.5 ul per well of yeast assay medium in column 1 only.
7. Transfer 23 nl of compound per well.
8. Dispense 3.5 ul per well of yeast assay medium in columns 1-48.
9. Read plate using Viewlux protocol for optical density 600 (OD600) using excitation filter 600nm.
Background: qHTS replaces the single test concentration by a dilution series.
On to `O=C(NC(=S)N1CCCCC1c1cccnc1)c1ccccc1` (stereo not given), for which the “activity, positive = more growth” value is -11%.
In the case of `CSc1nccc(NC(=O)c2ccc(C(C)(C)C)cc2)n1`, the “activity, positive = more growth” value was -43.5%.
As for `CC(C)(C)c1ccc(CN2C(=O)c3ccccc3S2(=O)=O)cc1`, the “activity, positive = more growth” value is -6.88%.
In the case of `COCCCNC(=S)N1CCN(c2nc(-c3cccc(OC)c3)cs2)CC1`, the “activity, positive = more growth” value is 2.39%.
As for `Cc1ccc(S(=O)(=O)Nc2ccccc2CNc2c(C)n(C)n(-c3ccccc3)c2=O)cc1`, the “activity, positive = more growth” value is -70%.
On the same count and under the same terms, the same measure for `Cc1ccc(-n2c(SCC(=O)NCCC3=CCCCC3)nc3n[nH]c(C)c3c2=N)cc1Cl`: -0.553%.
For `CCCN1CCn2c3c(c4cc(Br)ccc42)CCCC31` (stereo not given), the “activity, positive = more growth” value was -7.34%.
As for `CC(=O)N1CCc2c(sc(NC(=O)CCS(=O)(=O)c3ccccc3)c2C#N)C1`, the “activity, positive = more growth” value is -4.08%.
Regarding `Cc1cc(Br)ccc1NC(=S)NC1CCCC1`, the “activity, positive = more growth” value was -89.5%.
Regarding `O=c1c2ccccc2ncn1/N=C/c1ccccc1`, the “activity, positive = more growth” value is -8.05%.
Still for that read-out and setting: the same measure for `Cc1cccc(NC(=S)NCCc2ccc(Cl)cc2)c1C`: -49.7%.
As to `OC(COc1ccc2ccccc2c1)CN1CCOCC1` (stereo not given), the “activity, positive = more growth” value was 1.77%.
Turning to `O=S1(=O)CCOC[C@H](CC2CCCCC2)N1Cc1ccc(F)cc1`, the “activity, positive = more growth” value is -5.09%.
Consider `CC(C)(COC(=O)Nc1ccccc1)COC(=O)Nc1ccccc1`, for which the “activity, positive = more growth” value was -46.3%.
The same measure, in the same setting: next, `O=[N+]([O-])c1ccc2c(c1)Nc1nc3ccccc3nc1N2`: -62.4%.
In the case of `CC(=O)N1c2ccc(S(=O)(=O)N3CCCC(C(=O)Nc4cccc(F)c4)C3)cc2CC1C` (stereo not given), the “activity, positive = more growth” value was 9.5%.
For the compound `CC(C)n1c(COc2ccccc2)nc2ccccc21`, the “activity, positive = more growth” value is -47.3%.
As to `Cc1ccc(-n2c(SCC(=O)N3CCC(C(=O)O)CC3)nc3ccccc3c2=O)cc1C`, the “activity, positive = more growth” value is 11.5%.
On to `COc1ccccc1NC(=O)CN1CCN(S(=O)(=O)c2ccc(Br)cc2)CC1`, for which the “activity, positive = more growth” value is -5.14%.
For the compound `O=C(CSc1nc2ccccc2c(=O)[nH]1)Nc1nc(-c2ccc(Br)cc2)cs1`, the “activity, positive = more growth” value is 13.7%.
Turning to `COc1cnc(-c2ccccn2)nc1Oc1ccc(C(C)(C)C)cc1`, the “activity, positive = more growth” value was -1.08%.
For the compound `CCc1ccc(OCC2c3cc(OC)c(OC)cc3CCN2C(C)=O)cc1` (stereo not given), the “activity, positive = more growth” value was 5.89%.
On the same count and under the same terms, next, `Clc1cccc(N=C2NN=C(c3ccc4c(c3)OCCO4)CS2)c1`: 13.9%.
Turning to `CN1CCN(C(=O)COc2ccc(C(C)(C)C)cc2Br)CC1`, the Potency is 3.98 µM (active).
Regarding `CCCn1c(=N)n(CC(=O)c2ccc(Cl)c(Cl)c2)c2ccccc21`, the “activity, positive = more growth” value is -0.19%.
Consider `Cc1ccc(Cn2c(C)nc3c(c2=O)c2nc4ccccc4nc2n3Cc2ccco2)cc1`, for which the Potency is 4.47 µM (active).
For `CCOc1ccccc1/C=N/Nc1nc2ccccc2o1`, the “activity, positive = more growth” value is -5.44%.
As to `O=[N+]([O-])c1ccc(NC(=S)N2CCN(c3ccccn3)CC2)cc1`, the “activity, positive = more growth” value is -11.2%.
With `Cn1c(Cc2cccs2)nnc1SCC(=O)Nc1ccccc1`, the “activity, positive = more growth” value was 11.6%.
Consider `CC(CN1CCOCC1)OC(=O)c1ccc(C(C)(C)C)cc1` (stereo not given), for which the “activity, positive = more growth” value is -23.1%.
For the compound `C1=C(N2CCOCC2)/C(=C/c2nc3ccccc3[nH]2)CC1`, the Potency is 3.98 µM (active).
Turning to `COCCN1C(=O)N(c2ccc(Cl)cc2)C(=O)C1CC(=O)Nc1cc(OC)cc(OC)c1` (stereo not given), the “activity, positive = more growth” value was -4.12%.
Regarding `Cc1cc(=O)[nH]c(SCc2cccc(F)c2)n1`, the “activity, positive = more growth” value is -3.47%.
As to `O=C(NCCCc1ccccc1)C(=O)c1c[nH]c2ccccc12`, the “activity, positive = more growth” value was -5.78%.
With `CC(C)c1ccc(OCC(=O)N2CCN(C)CC2)c(Br)c1`, the “activity, positive = more growth” value was -5.71%.
Still for that read-out and setting: next, `CNC(=O)c1sc(Nc2ccc(OCc3ccccc3)cc2)nc1C`: -6.93%; `O=C(Nc1nnc(C2=COCCO2)o1)c1ccc([N+](=O)[O-])s1`: -17.1%; `CCC(=O)Nc1ccc(-c2ccc(N3CCCCC3)nn2)cc1`: -6.81%.
Turning to `COc1ccc(/C=C2\SC(=O)N(CCC(=O)NCCCn3ccnc3)C2=O)cc1`, the “activity, positive = more growth” value is -0.375%.
Take `COc1ccc(C(=O)/C=C/c2cccnc2)c(OC)c1`: the “activity, positive = more growth” value was -15.2%.
Turning to `O=C(CSc1nnnn1C1CCCC1)N1CCCCC1`, the “activity, positive = more growth” value is 4.51%.
Regarding `CN(C)S(=O)(=O)N1CCC(Oc2cccc(C(=O)NCCCC3CCCC3)c2)CC1`, the “activity, positive = more growth” value was -0.22%.
For the compound `COc1cccc(-n2c(SCC(=O)NC3CCCCC3)nc3n[nH]c(C)c3c2=N)c1`, the Potency is 3.16 µM (active).
Consider `CCCCNC(=O)N(O)C1N(/N=C/c2ccccc2O)C(=S)SC1(C)C` (stereo not given), for which the “activity, positive = more growth” value is -46%.
With `Cc1ccc(CSc2nc(-c3ccccc3)c(C#N)c(=O)[nH]2)cc1`, the “activity, positive = more growth” value is 2.5%.
On the same count and under the same terms, the same measure for `Cc1ccc(NS(=O)(=O)c2ccc3c(c2)n(C)c(=O)c(=O)n3C)c(C)c1`: 3.06%.
Consider `O=c1cc(O)nc(SCc2ccccc2Cl)[nH]1`, for which the Potency is 5.01 µM (active).
Take `Cc1cnc(NC(=O)c2ccc(Cl)nc2)s1`: the “activity, positive = more growth” value is -1.39%.
Regarding `Cn1c(CC(=O)Nc2ccccc2)nnc1SCC(=O)c1ccccc1`, the Potency was 11.2 µM (active).
As to `COc1ccc(NC(=O)CSc2nc3ccccc3c(=O)n2C)cc1`, the “activity, positive = more growth” value was 2.09%.
As to `COc1ccc(C2CC(c3cccs3)=NN2C(=O)CCC(=O)O)cc1OC` (stereo not given), the “activity, positive = more growth” value was 19.5%.
In the case of `COc1ccccc1Cn1c(CO)nc2ccccc21`, the “activity, positive = more growth” value is 2.42%.
Take `CCCc1[nH]nc2c1C(c1c(C)nn(-c3ccccc3)c1Cl)C(C#N)=C(N)O2` (stereo not given): the “activity, positive = more growth” value was 5.69%.
With `Cc1cccc(N=C2NN=C(c3c[nH]c4ccccc34)CS2)c1`, the Potency is 14.1 µM (active).
For the compound `Oc1ccccc1-c1cc(-c2ccc(Cl)cc2)n[nH]1`, the “activity, positive = more growth” value was -6.76%.
For the compound `Cc1ccc(NS(=O)(=O)c2ccc(-c3coc(C)n3)cc2)c(C)c1`, the “activity, positive = more growth” value was 4.83%.
In the case of `Cc1cccc([C@@H]2[C@@H]3C(=O)N(Cc4ccccc4)C(=O)[C@@H]3[C@]3(C)C(=O)N(c4ccc(Br)cc4)C(=O)N23)c1`, the Potency is 11.2 µM (active).
On to `CC(C(=O)NC1CCCCC1)N1C(=O)c2cccc3cccc1c23` (stereo not given), for which the “activity, positive = more growth” value was 4.31%.
In the case of `COc1ccc(/C=C2\SC(=O)N(CCC(=O)NC3CCS(=O)(=O)C3)C2=O)cc1` (stereo not given), the “activity, positive = more growth” value is -18.3%.
Take `Cc1cc(C)nc(NC(=O)C(C)N2C(=O)c3ccccc3C2=O)n1` (stereo not given): the “activity, positive = more growth” value was 3.33%.
Consider `CC(C(=O)O)N1C(=O)c2cccc3cccc1c23` (stereo not given), for which the Potency was 14.1 µM (active).
With `CC(=O)Nc1ccc(OCC(O)CN2CCN(c3ccccc3Cl)CC2)cc1` (stereo not given), the “activity, positive = more growth” value is -6.58%.
Regarding `Cc1cc(=O)[nH]c(SCc2cc(Cl)ccc2OC(F)F)n1`, the Potency is 3.16 µM (active).
For `CCOC(=O)c1ccccc1N1C(=O)C2Sc3[nH]c(=O)sc3C(/C=C/c3ccccc3)C2C1=O` (stereo not given), the “activity, positive = more growth” value was 27%.
Consider `Cc1ccc(-c2csc(-c3c[nH]c4ccccc34)n2)cc1`, for which the “activity, positive = more growth” value is -6.52%.
